From PubChem BioAssay
Values without a mark were called inactive. No rule for the calls is given here.

Target: Pantothenate synthetase (Mycobacterium tuberculosis (strain ATCC 25618 / H37Rv)) (UniProt P9WIL5)
Test: Recombinant Mtb pantothenate synthetase (PanC) inhibitors, coupled enzyme, confirmatory (AID 375);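 also: 0% = full reaction with vehicle and 100% = no enzyme background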
Settings: coupled enzyme assay; at 10 µM, hits give high values

Chain of Pantothenate synthetase (Mycobacterium tuberculosis (strain ATCC 25618 / H37Rv)) (P9WIL5 whole entry, looked up): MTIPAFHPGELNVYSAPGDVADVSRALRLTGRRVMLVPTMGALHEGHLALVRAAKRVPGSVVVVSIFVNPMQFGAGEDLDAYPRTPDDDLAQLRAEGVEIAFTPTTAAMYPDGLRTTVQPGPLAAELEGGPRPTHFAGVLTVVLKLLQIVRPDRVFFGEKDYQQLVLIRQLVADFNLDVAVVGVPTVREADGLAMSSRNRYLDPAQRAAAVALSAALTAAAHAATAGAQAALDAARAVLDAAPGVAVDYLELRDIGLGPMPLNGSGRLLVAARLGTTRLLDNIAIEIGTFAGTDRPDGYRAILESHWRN

| Structure (SMILES) | inhibition [%] |
| --- | --- |
| Cc1cc(C)n(CC2CC(=O)N(c3ccc(Cl)c(Cl)c3)C2=O)n1 (stereo not given) | 0 |
| O=C(Cn1c(C(=O)NCC2CCCO2)cc2sccc21)c1ccccc1 (stereo not given) | 0 |
| CNCCC(Oc1ccc(C(F)(F)F)cc1)c1ccccc1 (stereo not given) | 4 |
| CC(NCc1ccco1)C(=O)N1CCc2ccccc2C1 (stereo not given) | 5 |
| O=C(Nc1nncs1)c1ccccc1NS(=O)(=O)c1cccs1 | 0 |
| O=C(OCC#CCSc1nc2ccccc2o1)c1ccco1 | 0 |
| CSc1nc2c(ccc3ccccc32)o1 | 2 |
| COc1cc2cc(C(c3nnnn3C3CCCC3)N(C)C3CCCCC3)c(=O)[nH]c2cc1OC (stereo not given) | 9 |
| CC(=O)OCC(=O)c1ccc2ccn(C(C)=O)c2c1 | 3 |
| COc1ccccc1CCNC(=O)C1CCCO1 (stereo not given) | 0 |
| COc1cccc(-c2cc(C(F)(F)F)n3nc(N)nc3n2)c1 | 2 |
| Cc1cc(NC(=O)c2ccccc2Oc2ccccc2)no1 | 12 |
| C/C(=N\O)C(=O)NCc1ccccn1 | 4 |
| CC(C)Oc1ccc2c(=O)c(-c3ccccc3)coc2c1 | 4 |
| COC(=O)CCN1CCC(C(N)=O)CC1 | 1 |
| CCOC(=O)c1cc2c(=O)n3cccc(C)c3nc2n(CCc2ccccc2)c1=N | 0 |
| CCOc1ccc(NC(=O)CN(c2cc(C)cc(C)c2)S(=O)(=O)c2c(C)noc2C)cc1 | 7 |
| COc1ccc(NC(=O)C(C)Oc2ccc(/C(C)=N\O)cc2)cc1 (stereo not given) | 0 |
| CCN(C(=O)COC(=O)c1cc(C)n(-c2ccc(F)cc2)c1C)C1CCS(=O)(=O)C1 (stereo not given) | 1 |
| COCCCn1c(SCC(=O)N2CCc3ccccc32)nnc1-c1ccoc1C | 9 |

| Structure (SMILES) | inhibition [%] |
| --- | --- |
| CCOC(=O)c1cc2c(=O)n3ccccc3nc2n(CCCOC)c1=NC(C)=O | 1 |
| COc1ccc(OC)c(NC(=O)c2cn(C)c(=O)c3cc(OC)c(OC)cc23)c1 | 1 |
| Cc1ccc(-n2nc3cc(Cl)c(NC(=O)c4ccco4)cc3n2)cc1 | 3 |
| COCCn1nnnc1CN(Cc1cccnc1)Cc1cc2cc(OC)ccc2[nH]c1=O | 6 |
| O=C(NCc1cccnc1)/C(=N\O)c1ccccc1 | 0 |
| O=S(=O)(c1cccc(-c2nnco2)c1)N1CCCC1 | 0 |
| CCOC(=O)CN(C(=O)c1ccccc1)c1ccccc1C | 0 |
| CCN(CCCCOC(=O)c1ccc(OC)c(OC)c1)C(C)Cc1ccc(OC)cc1 (stereo not given) | 9 |
| CC(C)CNC(=O)C1CC(=O)OC12CCCCC2 (stereo not given) | 5 |
| Cc1ccc(-c2nn(-c3ccccc3)cc2/C=C(\C#N)c2cccc(C#N)c2)o1 | 0 |
| O=C(O)C1CC=CCC1C(=O)NCc1ccccc1 (stereo not given) | 1 |
| Cc1ccc(C)c(/C(O)=C2\C(=O)C(=O)N(CCCN3CCOCC3)C2c2cccnc2)c1 (stereo not given) | 2 |
| COc1ccc(Cl)cc1N1CCN(CCNC(=O)Nc2ccccc2C)CC1 | 0 |
| CCN(CC)C(=O)c1sc(NC(=O)c2ccco2)c(C#N)c1C | 15 |
| O=C(OCN1C(=O)c2ccccc2C1=O)c1ccc2c(=O)n3c(nc2c1)CCC3 | 0 |
| CCOC(=O)c1[nH]c2ccccc2c1NC(=O)c1ccco1 | 0 |
| O=C(CC1CCS(=O)(=O)C1)Nc1ccc[nH]c1=O (stereo not given) | 2 |
| COc1ccc(NC(=O)CN2CCCCC2)cc1 | 0 |
| COc1ccc(OC)c(NC(=O)CS(=O)(=O)Cc2nc(-c3ccccc3C)oc2C)c1 | 0 |
| O=C(COC(=O)C12CC3CC(CC(O)(C3)C1)C2)N1CCN(S(=O)(=O)c2ccc(Cl)cc2)CC1 | 3 |
